The test system of assay [1] is Aerobactin synthetase IucA (Klebsiella pneumoniae). Description: inhibition of K. pneumoniae IucA enzyme – biochemical, Tocris library, absorbance (AID 1345561; call rule not given here;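 also: 100% = enzyme without compound and 0% = no enzyme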). The conditions noted are these: purified IucA enzyme assay, absorbance (OD) read-out; stronger effect = lower value;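 tested at 8 µM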.
A short description of assay [2]: viability loss with induced miR-34 in A549 – imaging, A549 dox-inducible miR-34, nuclei and caspase counts, primary screen (AID 1347080). The following applies: A549 miR-34 inducible, Hoechst nuclei count, 48 h.
Assay [3] is described as follows: galactose survival enhancers in mitochondrial complex I cybrids – cell-based, galactose medium, ATP luminescence, primary screen (AID 1645843;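 active = z-score of at least 1.8 in each of two replicates, scored against plate mean and spread of sample wells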;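 also: positive z means more ATP and so rescue of galactose-driven cybrid death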). The conditions noted are these: complex I mutant cybrid cells, 72 h, stronger effect = higher value.
Where [4] appears, read: stronger effect = lower value, cell number ratio, induced over uninduced.
Setting [5] is: measured here: relative caspase fold change +Dox/-Dox.
[6] abbreviates: measured here: total cells with miR-34 induction, stronger effect = lower value.
Setting [7] is: measured here: total cells without miR-34 induction.

Structures are written as SMILES. “And” between values parts separate entries of the source, which are not always exact repeats. Equal values may be shown once. The source made the active and inactive calls.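 The calls were made as follows, unless noted: active = compounds whose cell count with miR-34 switched on is under 0.7 times the count with it off; inactive = the rest.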 Where a SMILES comes first, the peptide text is derived from it. [ ]: non-standard residue; d: D form.

By remaining activity is commonly meant the signal under treatment as a percentage of the control signal.

For `CO[C@@H]1[C@H](O)[C@@H](CO)O[C@H]1n1cnc2c(NC3CCCCC3)ncnc21`, the remaining activity in assay [1] was 99.6% (inactive). For the same compound, the values for the fold change in assay [2] (setting [4]) and in assay [2] (setting [5]) were 0.954 (inactive) and 1.32, respectively. In addition, the values for the cell count in assay [2] (setting [6]) and in assay [2] (setting [7]) were 8920 and 9350, respectively. Besides, in assay [3], the z-score is 0.065 (inactive).
On to `CCC1(c2ncc[nH]2)Cc2ccccc2O1` (centres undefined), for which the remaining activity in assay [1] was 118% (inactive). In addition, the fold change in assay [2] (setting [4]) is 0.963 (inactive); in assay [2] (setting [5]), 0.89. Besides, the figures for the cell count in assay [2] (setting [6]) and in assay [2] (setting [7]) were 9330 and 9690, respectively. Besides, in assay [3], the z-score was 0.05 (inactive).
For the compound `CC(C)C[C@H](NC(=O)N1CCCCCC1)C(=O)N[C@H](Cc1cn(C)c2ccccc12)C(=O)N[C@H](Cc1ccccn1)C(=O)O`, the remaining activity in assay [1] is 87.9% (inactive). Further, the results for the fold change in assay [2] (setting [4]) and in assay [2] (setting [5]) were 0.819 (inactive) and 0.926, respectively. The cell count in assay [2] (setting [6]) is 7880; in assay [2] (setting [7]) it was 9620. Moreover, the z-score in assay [3] was 1.25 (inactive).
`Cc1cc(C)c(S(=O)(=O)Nc2cccc(C(F)(F)F)c2)c(C)c1`: the remaining activity in assay [1] is 107% (inactive). Moreover, the fold change in assay [2] (setting [4]) was 0.995 (inactive); in assay [2] (setting [5]), 0.922. The values for the cell count in assay [2] (setting [6]) and in assay [2] (setting [7]) were 5690 and 5720, respectively. Besides, the z-score in assay [3] is -0.605 (inactive).
In the case of `CCCc1c(OCCCOc2ccc(OCC(=O)O)cc2)ccc(CC=O)c1O`, the remaining activity in assay [1] is 117% (inactive). Also, the fold change in assay [2] (setting [4]) was 0.911 (inactive); in assay [2] (setting [5]), 0.927. Moreover, the results for the cell count in assay [2] (setting [6]) and in assay [2] (setting [7]) were 9560 and 10500, respectively. Also, the z-score in assay [3] is 1.5 (inactive).
For the compound `COc1ccc2[nH]c(-c3ccccc3)c(CCNC(C)=O)c2c1`, in assay [1], the remaining activity is 99.3% (inactive). In addition, the values for the fold change in assay [2] (setting [4]) and in assay [2] (setting [5]) were 0.991 (inactive) and 0.88, respectively. The cell count is 7770 in assay [2] (setting [6]) and 7840 in assay [2] (setting [7]). For the same compound, the z-score in assay [3] is -0.185 (inactive).
On to `O/N=C/c1ccc(-c2ccc(O)c(F)c2)c(Cl)c1O`, for which the remaining activity in assay [1] is 117% (inactive). Further, the fold change in assay [2] (setting [4]) is 0.891 (inactive); in assay [2] (setting [5]) it was 1.26. Besides, the cell count in assay [2] (setting [6]) is 7880; in assay [2] (setting [7]), 8840. The z-score in assay [3] is -0.63 (inactive).
Turning to `CC(=O)NCC(=O)N[C@H](CCC(=O)O)C(=O)O` (Ac-Gly-[dE]-OH), in assay [1], the remaining activity was 103% (inactive). In addition, the fold change was 0.899 (inactive) in assay [2] (setting [4]) and 0.513 in assay [2] (setting [5]). The cell count in assay [2] (setting [6]) turned out to be 9020; in assay [2] (setting [7]), 10000. The z-score in assay [3] was -0.245 (inactive).
`O=C(O)CC/C=C\C[C@@H]1CO[C@H](c2ccccc2Cl)O[C@@H]1c1ccccc1O`: the remaining activity in assay [1] is 75.4% (inactive). For the same compound, the fold change was 0.977 (inactive) in assay [2] (setting [4]) and 0.805 in assay [2] (setting [5]). Further, the cell count in assay [2] (setting [6]) was 8270; in assay [2] (setting [7]), 8470. For the same compound, the z-score in assay [3] is 6.17 (active).
For `CC(C)Oc1ccc2c(=O)c3cc(C(=O)O)ccc3oc2c1`, the remaining activity in assay [1] was 93.9% (inactive). In addition, the fold change in assay [2] (setting [4]) was 1.01 (inactive); in assay [2] (setting [5]), 1.37 and 0.638. Moreover, the cell count in assay [2] (setting [6]) is 5920 and 8510; in assay [2] (setting [7]), 5860 and 8390. Besides, in assay [3], the z-score is 0.015 (inactive).
For the compound `CCCCCN=c1ccn(Cc2ccccc2)c2ccccc12`, the remaining activity in assay [1] is 114% (inactive). The fold change was 1.09 (inactive) in assay [2] (setting [4]) and 0.778 in assay [2] (setting [5]). The cell count in assay [2] (setting [6]) stood at 1550; in assay [2] (setting [7]), 1420. In addition, in assay [3], the z-score was -0.705 (inactive).
Take `Brc1cc2c(cc1[C@H]1Nc3ccccc3[C@H]3C=CC[C@H]31)OCO2` (racemic): the remaining activity in assay [1] was 123% (inactive). For the same compound, the fold change in assay [2] (setting [4]) was 0.953 (inactive); in assay [2] (setting [5]), 1.69. For the same compound, the cell count stood at 6570 in assay [2] (setting [6]) and 6900 in assay [2] (setting [7]). Also, the z-score in assay [3] was -0.975 (inactive).
With `CN(Cc1ccccc1)C(=O)[C@H](Cc1ccc2ccccc2c1)NC(=O)[C@@H]1C[C@@H](O)CN1C(=O)c1cn(C)c2ccccc12`, the remaining activity in assay [1] was 102% (inactive). Moreover, the fold change was 0.957 (inactive) in assay [2] (setting [4]) and 1.21 in assay [2] (setting [5]). Moreover, the cell count in assay [2] (setting [6]) was found to be 6080; in assay [2] (setting [7]), 6350. For the same compound, in assay [3], the z-score is 3.41 (active).
`CC(N)(C(=O)O)c1ccc(-c2nn[nH]n2)cc1` (centres undefined): the remaining activity in assay [1] was 94.5% (inactive). For the same compound, the fold change in assay [2] (setting [4]) was 0.913 (inactive); in assay [2] (setting [5]), 0.762. For the same compound, the cell count is 8200 in assay [2] (setting [6]) and 8980 in assay [2] (setting [7]). Moreover, the z-score in assay [3] is 1.42 (inactive).

The values above are taken from PubChem BioAssay.
